High-throughput results: PubChem BioAssay, National Center for Advancing Translational Sciences (NCATS)
Shown are actives, neighbours in structure and some others; about 12% of the full set was active somewhere.
BAZ2B block: inhibitors of human BAZ2B bromodomain; Q9UIF8; AlphaScreen BAZ2B-H3K14Ac peptide displacement; Potency, µM (highest dose often 114 µM), inactives show at the highest dose activity change, negative = inhibition, usual class: inhibitors; actives 4.4% (n = 360,000); AID 504333; further: on the % scale 0 is the no-effect control and ±100 the full control effect; nearly all actives have a fitted effect of over 60% in size
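BAZ2B 50 nM plus b-H3(5-23)K14Ac 50 nM, PBS pH 7.4/0.01% Tween-20, 30 min RT; compound added (max 110 uM), 30 min RT; streptavidin donor/Ni-chelate acceptor beads 10 ug/mL final, 20 min dark; AlphaScreen read.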
Sfp PPTase inh: blocks B. subtilis Sfp PPTase activity; Q9F4F7; Potency, µM, for inactives: largest response in the series, negative = inhibition, actives largely listed as inhibitors; actives 3.5% (n = 310,000); AID 1490; Biochemical Sfp PPTase activity, qHTS;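 further: the enzyme is Sfp with the accession as filed and its product quenches rhodamine fluorescence; 0% = enzyme reaction without inhibitor and -100% = no enzyme wells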
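Sfp 15 nM + cpd, 15 min RT; start w/ rhodamine-CoA 5 uM, BHQ-2-YbbR 12.5 uM (final); 50 mM Hepes pH 7.6, 10 mM MgCl2, 0.01% NP-40, 0.01% BSA; read 525/598 nm at 0 and 30 min.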
G9a block: blocks human histone lysine methyltransferase G9a | Q96KQ7 | G9a H3K9 monomethylation, AlphaScreen, 2 h | Potency, µM (titrated, usually from 102 µM), inactives show at the highest dose activity, negative = inhibition, actives largely listed as inhibitors | actives 8.8% (n = 350,000); further: on the % scale 0 is the no-effect control and ±100 the full control effect; nearly all actives have a fitted effect of over 75% in size
Target sequence (Q96KQ7 913-1193 limits assumed): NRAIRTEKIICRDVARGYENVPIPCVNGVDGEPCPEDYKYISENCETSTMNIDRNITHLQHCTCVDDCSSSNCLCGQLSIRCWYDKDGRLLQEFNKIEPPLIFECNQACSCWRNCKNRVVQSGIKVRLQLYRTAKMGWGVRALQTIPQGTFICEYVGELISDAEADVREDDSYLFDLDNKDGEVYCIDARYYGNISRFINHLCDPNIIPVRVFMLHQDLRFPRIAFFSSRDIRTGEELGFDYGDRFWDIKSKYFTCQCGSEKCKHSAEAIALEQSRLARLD
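Compounds were preincubated with 20 nM G9a for 15 min, after which biotinylated H3K9 peptide (500 nM) and SAM (20 uM) started a 2 h room-temperature reaction. Monomethylated product was quantified by antibody-based AlphaScreen chemiluminescence.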
HP1b chromo inh: blocks HP1-beta chromodomain binding to methylated histone tails. P83916. AlphaScreen HP1-beta / biotin-H3K9me3 peptide binding. Potency, µM (titrated, usually from 114 µM), for inactives: at the highest dose activity change, negative = inhibition, usual class: inhibitors. actives 0.56% (n = 390,000); further: nearly all actives have a fitted effect of over 70% in size
Target sequence (P83916 whole entry, looked up): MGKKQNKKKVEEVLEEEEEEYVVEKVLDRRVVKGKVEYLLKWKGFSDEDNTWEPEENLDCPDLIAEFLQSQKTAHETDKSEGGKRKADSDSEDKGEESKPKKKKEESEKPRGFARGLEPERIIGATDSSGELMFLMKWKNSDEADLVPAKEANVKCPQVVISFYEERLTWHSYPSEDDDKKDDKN
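Compound inhibition of the preformed complex between 50 nM HP1-beta and 50 nM biotinylated H3K9me3 peptide was read by AlphaScreen. Buffer was PBS pH 7.4 with 0.01% Tween-20. Incubations ran 30 min at room temperature, with 10 ug/mL donor/acceptor beads.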
L3MBTL1 block: blocks human L3MBTL1 | Potency, µM (top dose mostly 57.1 µM), for inactives: at the highest dose activity, negative = inhibition, hits mostly inhibitors | AlphaScreen L3MBTL1–H3K9me1 peptide binding | AID 485360 | actives 0.66% (n = 230,000); further: on the % scale 0 is the no-effect control and ±100 the full control effect; nearly all actives have a fitted effect of over 60% in size
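L3MBTL1 (50 nM) pre-complexed 30 min with biotinylated H3(1-15)K9me1 peptide (75 nM), then compounds added for 30 min at room temperature; AlphaScreen streptavidin donor/nickel chelate acceptor beads (10 ug/mL final) read after 30 min dark incubation.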
JMJD2A Tudor inh: JMJD2A Tudor domain (human) inhibition | O75164 | AlphaScreen JMJD2A-Tudor / H3K4me3 peptide binding | Potency, µM (series often up to 114 µM), without a hit: top-dose activity change, negative = inhibition, most hits filed as inhibitors | actives 4.4% (n = 390,000) | AID 504339; further: on the % scale 0 is the no-effect control and ±100 the full control effect; nearly all actives have a fitted effect of over 50% in size
The depositor's hits bear a star; ? = inconclusive; / = not tested or not shown; [ ] = another dose, or the depositor's remark. The call rests on the fitted dose curve; in most records, active means well fitted curve in the direction sought with a large enough effect; inconclusive means small, poorly fitted or top-dose-only effect, or another doubt; inactive means no such curve, though single readings can be large; an effect the other way counts as inactive or inconclusive. Potency means the concentration at half of the fitted maximal effect.

SMILES	BAZ2B block	Sfp PPTase inh	G9a block	HP1b chromo inh	L3MBTL1 block	JMJD2A Tudor inh
CC(=O)Nc1nonc1-c1nnc(SCC(=O)N(C)c2ccccc2)n1C	-6.7%	/	0.8%[59 µM]	37.4%	/	-10.6%
O=C(O)c1ccc2cccc(O)c2n1	?	2.82µM*	/	32.8%	7.8%	-6.4%
c1ccc2sc(SN3CCOCC3)nc2c1	3.0%	-23.3%	?	?	5.8%	39.8µM*
O=C1CC(c2ccccc2)Sc2ccccc2N1Cc1ccc(F)cc1 (stereo not drawn)	33.3%	/	33.5%[59 µM]	65.9%	/	35.6%
CCc1ccc2[nH]c(=O)c(CN(Cc3ccco3)Cc3nnnn3Cc3ccco3)cc2c1	/	/	/	-8.1%[57 µM]	/	-28.5%[57.1 µM]
O=C(O)c1cnc2ccccc2n1	?	-18.3%	12.6%[59 µM]	?	8.1%	20µM*
CCCCC1(C)NC(=S)N2N1C(=S)NC2(C)CCCC (stereo not drawn)	79.4µM*	56.2µM*	1.78µM*	?	8.1%	5.62µM*
COc1cccc(CNS(=O)(=O)c2cc(-c3cc(C)no3)ccc2C(C)C)c1	-12.4%	3.5%	70.8µM*	36.7%	/	0.7%
Cc1ccc(Nc2nnns2)cc1	-37.2%	6.31µM*	5.62µM*	?	-1.2%	-23.2%
CC(C)CCN1C(=O)c2ccc(C(=O)Nc3ccc(Br)cc3C(=O)O)cc2C1=O	44.7µM*	-7.3%	/	4.4%	3.9%	56.2µM*
O=C(O)c1cccc(-c2ccc(/C=N/Nc3nn[nH]n3)o2)c1	56.2µM*	44.7µM*	44.7µM*	14.7%	20µM*	56.2µM*
COc1ccc(CC2(C)OC(c3ccc([N+](=O)[O-])cc3)=NN2C(C)=O)cc1 (stereo not drawn)	?	-8.2%	11.2µM*	?	-29.5%	?
O=C1c2oc3ccccc3c(=O)c2C(c2cccs2)N1CCCN1CCOCC1 (stereo not drawn)	?	?	39.8µM*	30.9%	-0.3%	-21.9%
Cn1cccc1C(=O)OCC(=O)Nc1ccc2c(c1)OCO2	-22.8%	22.0%	-37.3%	14.7%	/	7.2%
COc1ccccc1NC(=O)CC(NCc1ccccc1)C(=O)O (stereo not drawn)	?	2.0%	?	-8.6%	?	11.2µM*
COc1ccc(OC)c(NS(=O)(=O)c2ccc3[nH]c4c(c3c2)CCCCC4)c1	?	/	-35.6%[59 µM]	-20.8%	/	?
COc1ccc(C(=O)NC(c2ccccc2Cl)c2cc(Cl)c3cccnc3c2O)cc1 (stereo not drawn)	8.5%	/	20.1%[59 µM]	27.2%	/	?
Cc1sc2nc(CSc3n[nH]c(N)n3)[nH]c(=O)c2c1C	/	79.4µM*	-12.7%	51.3%	5.9%	-2.7%
COc1cc(OC)cc(C(=O)N2CCN(Cc3ccccc3C(F)(F)F)CC2)c1	35.5µM*	?	7.94µM*	?	0.9%	1.58µM*
CCNc1nc(NCC)nc(N/N=C/c2ccc(OC)cc2)n1	-8.8%	-1.7%	-12.0%[12.7 µM]	33.3%	-21.2%	-18.6%
O=C(CN1CCOCC1)c1c[nH]c2ccccc12	-29.0%	13.6%	36.1%[0.501 µM]	30.7%	-0.5%	-8.2%
Fc1ccc(C2c3cccn3CCN2C(=S)Nc2cccc(F)c2)cc1 (stereo not drawn)	?	20.6%	-45.9%	-11.1%	?	-23.3%
Cn1c(=O)c2cc(S(=O)(=O)Nc3cccc(F)c3)ccc2n(C)c1=O	6.3%	12.1%	?	35.9%	/	-13.0%
CCOc1ccc(CNCCN2CCCC2)cc1	56.2µM*	-28.2%	2.82µM*	?	-4.4%	12.6µM*
COC(=O)/C=C/C1c2ccccc2C(OC)C1C (stereo not drawn)	/	2.4%	/	/	/	/
SMILES	BAZ2B block	Sfp PPTase inh	G9a block	HP1b chromo inh	L3MBTL1 block	JMJD2A Tudor inh
CCOC(=O)c1ccc(NC(=O)CCc2c(C)n(CC)c3cc(-c4ccccc4OC)nn3c2=O)cc1	-15.6%	/	-10.3%[59 µM]	35.9%	/	7.7%
Cc1ccc(C)c(N2CCN(C(=O)C(C)n3c(C)c4cnn(-c5ccccc5)c(=O)c4c3C)CC2)c1 (stereo not drawn)	-22.4%	/	0.6%[59 µM]	16.3%	/	-10.7%
CCCCn1c(-c2ccco2)nc2ccccc2c1=O	-21.7%	-23.9%	50.1µM*	49.1%	-9.0%	4.5%
CCCCn1c(N)c(Sc2ccccc2[N+](=O)[O-])c(=O)[nH]c1=O	-7.4%	11.9%	-5.1%[12.7 µM]	26.8%	/	-3.4%
CCOc1ccc(C(=O)N/N=C/c2ccc(-c3ccc(S(=O)(=O)Nc4ncccn4)cc3)o2)cc1	79.4µM*	-5.3%	-7.3%[12.7 µM]	-6.3%	/	89.1µM*
CCCNC(=O)Cn1nc(C)c2c(C)n(-c3ccccc3)nc2c1=O	-5.2%	/	-10.5%[59 µM]	0.1%	/	1.0%
Cc1ccc(OCC(O)Cn2c3ccccc3c3ccccc32)cc1 (stereo not drawn)	2.7%	5.6%	71.5%	63.6%	9.8%	16.6%
O=C(NN1C(=O)/C(=C/c2ccc(O)cc2)SC1=S)c1ccccc1O	39.8µM*	-6.6%	?	?	/	50.1µM*
Cc1ccc(/C=C/c2onc(C)c2S(=O)(=O)N2CCC(C(=O)N(CCC(C)C)Cc3ccco3)CC2)cc1	0.6%	/	-1.6%[59 µM]	24.7%[57 µM]	/	-5.1%
CC(=O)Nc1ccc(C2=NN(CC#N)C(=O)SC2)cc1	-1.7%	14.0%	48.4%[12.7 µM]	27.6%	-0.4%	2.3%
CC(NCc1ccc(N(C)C)cc1)C1CC2CCC1C2 (stereo not drawn)	?	3.9%	50.1µM*	-20.8%	/	89.1µM*
CC1(c2ccccc2)NC(=O)N(CC(=O)Nc2nc(-c3ccccn3)cs2)C1=O (stereo not drawn)	50.1µM*	/	-43.0%[2.33 µM]	-10.4%	-17.4%	44.7µM*
CN1CCN(c2ncc3ncc(=O)n(-c4ccccc4)c3n2)CC1	/	18.2%	23.5%[0.501 µM]	/	/	/
Cn1ccc2cc(S(=O)(=O)N3CCN(S(=O)(=O)c4c(F)cccc4F)CC3)ccc21	/	/	/	/	/	-11.6%
COc1ccc(C2=NC(c3ccc(Cl)cc3)C(c3ccc(Cl)cc3)N2C(=O)N2CCNC(=O)C2)c(OC(C)C)c1 (stereo not drawn)	/	-22.1%	/	/	/	/
